# Sampled rows, rich in hits. Any-hit rate of the full collection: about 4.3%.
# HGIII-sPLA2 inh = Inhibits HGIII-sPLA2 liposome hydrolysis, primary screen. Q9NZ20. QFRET BODIPY PC-A2 liposome hydrolysis, fluorescence. inhibition, % at 12.2 µM. 0.56% of 370,000 active;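 active = inhibition above mean plus 3 SD of compounds lying within the high and low control bounds, cut at about 19% in these data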;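 note: 0% = median of test compound wells and 100% = no enzyme DMSO wells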
# Target sequence (Q9NZ20 whole entry, looked up): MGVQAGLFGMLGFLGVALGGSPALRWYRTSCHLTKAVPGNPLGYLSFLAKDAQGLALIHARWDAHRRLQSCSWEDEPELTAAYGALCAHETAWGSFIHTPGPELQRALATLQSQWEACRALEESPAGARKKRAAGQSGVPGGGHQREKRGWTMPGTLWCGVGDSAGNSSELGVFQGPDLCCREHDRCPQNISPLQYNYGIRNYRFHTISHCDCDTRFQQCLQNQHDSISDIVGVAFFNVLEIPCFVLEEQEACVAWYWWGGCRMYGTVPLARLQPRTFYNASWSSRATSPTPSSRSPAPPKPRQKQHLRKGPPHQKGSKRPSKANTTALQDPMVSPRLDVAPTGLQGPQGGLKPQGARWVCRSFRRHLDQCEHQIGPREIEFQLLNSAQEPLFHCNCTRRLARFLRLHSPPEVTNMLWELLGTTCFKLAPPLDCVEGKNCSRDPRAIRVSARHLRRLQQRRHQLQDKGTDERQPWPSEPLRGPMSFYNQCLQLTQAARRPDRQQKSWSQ
# ADAM10 inh = inhibitors of human ADAM10; O14672; recombinant ADAM10, EDANS/DABCYL FRET peptide cleavage, 3 h; inhibition, % at 7 µM; 0.62% of 370,000 active;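 active = inhibition above a per-campaign cutoff equal to the mean of compounds falling between control-based bounds plus 3 SD, cut at about 20% in these data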;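 note: 0% = DMSO wells while the 100% control is not disclosed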
# ADAM17 inh = ADAM17 inhibition, QFRET primary screen. P78536. recombinant ADAM17, EDANS/DABCYL FRET peptide cleavage. inhibition, % at 6.95 µM. 0.83% of 370,000 active;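 active = inhibition above the mean of compounds lying between control limits plus 3 SD, set per campaign, cut at about 8.5% in these data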;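 note: 0% = DMSO-only wells as the low control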
# NR3A LBD binder = modulators (binders) of human NR3A ligand-binding domain | NR3A LBD differential scanning fluorimetry, Tm shift; 0% = protein alone, 100% = glycine-bound protein | Tm shift relative to glycine control, % at 25 µM | 2.5% of 340,000 active | AID 1259313;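 active = melting temperature shift of at least 10% of the positive control shift, at one fixed dose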
# FAS TE block = inhibitors of human fatty acid synthase thioesterase domain; recombinant FAS-TE, OMFH fluorogenic substrate, fluorescence endpoint; inhibition, % at 15 µM; 0.67% of 360,000 active;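 active = compounds whose normalised, plate-corrected inhibition of enzyme fluorescence in the single-dose primary screen is 50% or more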;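 note: 0% = DMSO with enzyme and 100% = substrate without enzyme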
# Active calls of the source: *; i = inactive; . = no result given.
SMILES,HGIII-sPLA2 inh,ADAM10 inh,ADAM17 inh,NR3A LBD binder,FAS TE block
CNc1nc(N)c([N+](=O)[O-])c(Nc2ccccc2)n1,3,1,0,.,.
COC(=O)Cc1nnn2c1[C@H](C)[C@@H](OC)c1ccccc1-2,-1,-4,-3,.,.
O=[N+]([O-])c1ccc(N=Nc2c(Cl)cc(O)cc2Cl)cc1,-25,17,5,18*,29
Nc1nonc1-n1nnc(C(=O)N/N=C/c2cccnc2)c1CSC1=NCCS1,-7,2,1,-2,3
Cc1cccc(NNC(=S)Nc2ccccc2)c1,15,-13,-2,.,-2
O=C(Nc1ccc(Br)cc1)c1cccn1-c1ncc(C(F)(F)F)cc1Cl,-9,18,8,13*,42
Fc1ccc(-c2n[nH]c(=S)n2N=Cc2ccc(OCc3ccccc3)cc2)cc1,-11,-1,3,.,.
CCOC(=O)c1cnn(-c2ccc(NS(=O)(=O)c3ccc(Cl)cc3)cc2)c1C(F)(F)F,-45,15,4,16*,20
Cc1ccc(NC(=O)CSc2nc3ccc(Nc4nc(N5CCOCC5)nc(N5CCOCC5)n4)cc3s2)cc1,5,5,-2,15*,6
Nc1nonc1-n1nnc(C(=O)N/N=C/c2ccoc2)c1CSc1ccccc1,.,.,.,16*,3
COC(=O)[C@]12C[C@H](CC(=O)N3CCSCC3)C(=O)N(Cc3ccc(Cl)cc3Cl)C1=C[C@H](C(C)C)O[C@@H]2C1CC1,4,-2,-3,.,.
COc1ccccc1CNC(=O)c1ccccc1OCc1ccc(F)cc1,7,4,3,23*,32
NC(=O)c1cc([N+](=O)[O-])ccc1NCc1cccnc1,0,-2,-2,-2,3
CC1CN(c2nc3ccccc3nc2SCC(=O)N2CCN(S(=O)(=O)c3ccc(F)cc3)CC2)CC(C)O1 (configuration not stated),-4,-7,5,.,.
CCn1c(O)c(/C=C2\C=Nc3ccccc32)sc1=Nc1ccccc1,0,-1,1,12*,15
O=C(Nc1ccncc1)Nc1cccc(Cl)c1,-13,4,2,14*,-2
O=C(NCCc1nc2ccccc2n1C/C=C/c1ccccc1)C1CCCCC1,-16,12,0,.,.
COc1cc(CN(C2CCCCC2C)S(=O)(=O)c2ccc(S(=O)(=O)NC3CC3)cc2)cc(OC)c1OC (configuration not stated),-28,11,3,-4,17
Cc1ccc(-c2nc(=S)c3c(n2CCN2CCOCC2)CC(C)(C)OC3)cc1,4,4,-3,4,-9
O=C(CSc1nnc(COc2ccc(Cl)cc2)n1Cc1ccco1)Nc1ccc2c(c1)OCO2,-14,16,8,.,.
COc1ccc(/C=C/C(=O)Nc2ccccc2C(=O)N2CCCC2)cc1,5,4,-2,1,-2
O=C(Nc1ccccc1)C1=C[C@H](c2ccccc2)C[C@H](OCc2ccc(CO)cc2)O1,-18,6,0,-33,9
COc1ccc2[nH]c(C(=O)Nc3ccc(C)c(F)c3)cc2c1,-1,-11,-4,7,2
CN(C)c1ccc(/C=N/NC(=O)c2ccc3c(c2)OCCO3)cc1,7,-6,-1,21*,2
Cc1cccc(OCCNC(=O)c2ncn[nH]2)c1,-14,-3,5,-1,-12
SMILES,HGIII-sPLA2 inh,ADAM10 inh,ADAM17 inh,NR3A LBD binder,FAS TE block
C=CCCC1CN(CCCC)S(=O)(=O)c2c(F)cccc2O1 (configuration not stated),-2,-2,0,18*,21
COc1ccc(Oc2c(Cl)cnn(-c3ccc(C(C)C)c(C)c3)c2=O)cc1,-4,1,-1,.,.
Brc1ccc(-c2ccc(/C=N/Nc3nc4ccccc4[nH]3)o2)cc1,17,-69,-27,31*,-29
CN(C)S(=O)(=O)c1cccc(C(=O)N/N=C\c2ccccc2)c1,4,-3,-2,.,.
O=C(Cc1ccccc1)Nn1c(O)c(/C=C2\C=Nc3ccccc32)sc1=S,-32,0,3,26*,-20
Cc1cccc(C2=NN(c3ccc(Br)cc3)[C@@H](C(=O)N3CCOC3=O)[C@@H]2c2ccc(F)cc2)c1,-12,i,-208,5,74*
CC(C)CCNC(=O)C1COC(O)(C(Cc2ccccc2)NC(=O)[C@@H](NC(=O)OCc2ccccc2)C(C)C)CN1 (some centres not stated),-1,-5,-3,.,.
Cc1ccc(NC(=O)c2ccc(NCCCN3CCOCC3)c([N+](=O)[O-])c2)cc1Cl,-17,9,3,-7,18
Cc1cc(NC(=O)c2ccc(C)c([N+](=O)[O-])c2)no1,-1,6,1,0,1
N#CCCn1cc(/C=C2\NC(=S)N(c3ccccc3)C2=O)c(-c2ccc(-c3ccccc3)cc2)n1,-4,-2,-3,22*,20
Cn1c(SCC(=O)Nc2sccc2C(N)=O)nc2ccccc2c1=O,6,-3,0,35*,0
C(=N\Nc1nc(N2CCCCC2)nc(N2CCCCC2)n1)/c1c[nH]c2ccccc12,-4,12,3,10*,30
COc1ccc(/C(N)=N/OC(=O)c2cccs2)cc1OC,-2,3,2,22*,-3
O=C(CSc1nc2ccccc2n1CC(=O)N1CCCCC1)N1CCCCC1,2,0,-4,-1,-4
O=C(CSc1nnc(-c2ccc(O)cc2)n1Cc1ccco1)c1ccccc1,-62,14,1,-1,0
CCCOC(=O)c1c(-c2ccc(OC)cc2)oc2ccc(-c3ccc(OC)nc3)cc12,6,-23,-5,15*,17
N#CC1(Nc2ccccc2)C(=O)Nc2ccccc21 (configuration not stated),-3,3,-3,0,-2
CCOC(=O)NC[C@@]1(C(=O)OC)CC(=O)N(Cc2ccc(Cl)cc2)[C@@H]1c1ccc(OC)cc1,-6,4,0,.,.
CCNC(=O)NC(=O)COC(=O)CCCSc1nc2ccccc2[nH]1,-3,6,-3,-1,-14
O=C(Nc1ccc(Cl)c(Cl)c1)Nc1ccccc1O,-15,18,8,466*,25
CCOC(=O)c1c(C)c(C(=O)Nc2ccc3c(c2)OCO3)c(C)n1C,10,5,1,0,1
Cc1no[n+]([O-])c1COc1ccc(/C=C2\NC(=S)NC2=O)cc1,0,-5,-5,-1,.
C[C@]12CCC(O)CC1CCC1C2CC[C@]2(C)C(c3cc(C(F)(F)F)n[nH]3)CCC12 (some centres not stated),2,-6,-4,24*,26
COc1cccc(Nc2nc(-c3sc(N)nc3C)cs2)c1,6,5,2,-2,-1
Cc1ccc(-c2nn(-c3ccccc3)cc2/C=N/NS(=O)(=O)c2ccccc2)cc1,-39,12,7,24*,25

# Assay outcomes (PubChem)
